The panel holds about 83,000 compounds, 20% with a hit somewhere; the sample as a whole holds those more often.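 Treatment: one concentration, 48 hours, 96-well format. Scoring: percent growth, with anything below 10 considered active.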 Active and inactive are the calls of the source.
The compounds below were run on HOP-92 NSCLC (assay: NCI-60 one-dose screen, 48 h (100 = growth as untreated, 0 = no growth, -100 = all killed)). Conditions: 10 µM unless noted.
Procedure: Growth inhibition of the HOP-92 human Non-Small Cell Lung tumor cell line is measured as a screen for anti-cancer activity. Cells are grown in 96 well plates and exposed to the test compound for 48 hours. Compounds are tested at a single concentration, which is 10^-5 M for most compounds. The reported endpoint is percent growth (GI% or GIPRCNT), where numbers from 0 - 100% represent growth inhibition, and numbers from -100% - 0 represent cell death. For example, a value of 40 represents 60% growth inhibition. A value of 0 means no net growth occurred over the course of the experiment. A value of -40 indicates 40% of cells at the beginning of the experiment died by the end of the experiment. A value of -100 means all cells are dead at the end of the experiment.
NCI-60 Human Tumor Cell Lines Screen was performed using the standard one-dose NCI protocol, which is described in more detail at https://dtp.cancer.gov/discovery_development/nci-60/default.htm.
Compounds with GIPRCNT values below 10 were considered active. Activity score was based on GIPRCNT using the following formula: […]
Score is 0 for GIPRCNT values of 100 or above, 50 for GIPRCNT values of 0, and 100 for GIPRCNT values of -100.

| SMILES | growth |
| --- | --- |
| O=C(/C(=C/c1ccc([N+](=O)[O-])cc1)SCc1ccc(Cl)cc1)c1ccc(F)cc1 | 80.3% (inactive) |
| C#C[C@@]1(O)[C@@H](CO)O[C@@H](n2cnc3c(-c4ccccc4)ncnc32)[C@@H]1O | 105% (inactive) |
| C=C1C(=O)O[C@H]2[C@H]1CC/C(COC(=O)c1cccnc1)=C\CC[C@@]1(C)O[C@@H]21 | 49.2% (inactive) |
| COc1ccc(/C=C/C(=O)Nc2ncnc3nc[nH]c23)cc1 | 106% (inactive) |
| CCCCCCN1C(=O)CN=C1Nc1ccc2cc3ccc(NC4=NCC(=O)N4CCCCCC)cc3nc2c1 | 82.9% (inactive) |
| Cc1nccc2c3ccc(OCc4cn(-c5ccccc5)nn4)cc3n(CCCc3ccccc3)c12 | 57.3% (inactive) |
| COc1cc(/C=N/Nc2nc(-c3ccc(F)cc3)c(C#N)c(N3CCOCC3)n2)ccc1O | 80% (inactive) |
| COC(=O)c1nc(-c2ccccc2)oc1S(=O)(=O)n1nc(C)cc1N | 49.5% (inactive) |
| COc1cc(-c2cn(-c3ccc(Cl)c(Cl)c3)c(=O)[nH]2)cc(OC)c1OC | 82% (inactive) |
| CCOC(=O)NC(Cc1ccccc1)c1ccccc1 (stereo not given) | 87.4% (inactive) |
| COc1ccccc1C(=O)/C=C/c1cc2cccc(OC)c2[nH]c1=O | 10.6% (inactive) |
| CC1(C)[C@@H](O)CC[C@]2(C)[C@H]3CC[C@@H]4[C@H]5[C@H](c6cn(-c7ccccc7)nn6)CC[C@]5(CO)CC[C@@]4(C)[C@]3(C)CC[C@@H]12 | 100% (inactive) |
| Cn1cc(-c2ccc3c(c2)ncn3-c2ccc(CC(=O)Nc3cc(C(C)(C)C)on3)cc2)cn1 | 5.11% (active) |
| COc1cc(NCC(=O)Nc2cc(Nc3cccc(C(F)(F)F)c3)ncn2)c(Cl)c(OC)c1Cl | 92.7% (inactive) |
| NC(=O)CN1C(=O)c2ccccc2C1=O | 96.7% (inactive) |
| Cn1c2c(c3ccc(-c4ccn[nH]4)cc3c1=O)C(=O)c1ccccc1-2 | 79.3% (inactive) |
| O=C(Nc1nc2ccc(C(F)(F)F)cc2s1)c1cc(Cl)ccc1O | -12.3% (active) |
| Cc1nccc2c3ccc(OCc4cn(-c5ccc(Br)cc5)nn4)cc3n(CC(C)C)c12 | 16.4% (inactive) |
| CC(=O)Nc1ccc2c(c1)Cc1cc(F)ccc1-2 | 93.4% (inactive) |
| COc1c(O)cc2oc3cc(O[C@@H]4OC(C)[C@@H](O)[C@H](O)C4O)c(CC=C(C)C)c(O)c3c(=O)c2c1CC=C(C)C (stereo not given in full) | 89.2% (inactive) |

| SMILES | growth |
| --- | --- |
| O=C(CN1N=C(c2ccc(F)cc2)CCC1=O)Nc1nccs1 | 86.6% (inactive) |
| O=C1CS/C(=N/c2nnc(-c3ccc(O)cc3)s2)N1 | 111% (inactive) |
| COc1ccc2[nH]c(=O)c(/C=C/C(=O)/C=C/c3ccc(O)c(OC)c3)cc2c1 | 98.3% (inactive) |
| Nc1c(C(=O)Nc2ccccn2)sc2nc3c(cc12)C(=O)CCC3 | 87.3% (inactive) |
| O=C(O)c1ccc(-n2cc(/C=N/Nc3ccc(Cl)cc3Cl)c(-c3ccccc3)n2)cc1 | 106% (inactive) |
| O=C(O)c1cn(C2CC2)c2cc(N3CCN(C(=O)CSc4nnc(-c5ccc(Cl)cc5)n4-c4ccccc4)CC3)c(F)cc2c1=O | 79.6% (inactive) |
| C#C[C@@]1(O)[C@@H](CO)O[C@@H](n2ccc3c(N)ncnc32)[C@@H]1O | -15.8% (active) |
| COc1ccc2c(c1)/C(=C1\S/C(=N/c3nnc(C)s3)NC1=O)C(=O)N2Cc1ccc(Cl)cc1 | 26% (inactive) |
| COc1ccc2nc(-c3ccc(OC)c(OC)c3)cc(-c3nnc(SCC(=O)Nc4ccc(C(C)=O)cc4)o3)c2c1 | 116% (inactive) |
| CCCn1c(N)c(C(N)=O)sc1=S | 89.5% (inactive) |
| Cc1nc2sc(C(=O)Nc3cccc(Cl)c3C)c(N)c2cc1C(C)O (stereo not given) | 43.2% (inactive) |
| CCSc1nc(Cl)c(C#N)c(-c2ccc(F)cc2)n1 | 99% (inactive) |
| COC(=O)c1ccc2c(c1)NC(=O)[C@@H]1CCCN21 | 87.5% (inactive) |
| Cc1ccn2c3c(c(C(=O)O)c2c1)C(=O)c1ccccc1C3=O | 96.8% (inactive) |
| O=C1CCc2ccccc2N1 | 101% (inactive) |
| NCCN1CCNCC1 | 100% (inactive) |
| Cn1c2ccccc2c2c(OC(=O)c3ccccc3)c3c(nc21)-c1ccccc1C3 | 91.5% (inactive) |
| CCOCc1cc(C(C)(C)C)ccc1O | 92.3% (inactive) |
| c1ccc(Sc2ncccn2)nc1 | 89% (inactive) |
| O=C(C[n+]1cccc2cc(Cl)ccc21)c1ccc2c(c1)CCCC2 | 4.68% (active) |
